# Reference: PubChem BioAssay AID1220 (Sanford-Burnham Center for Chemical Genomics, 2008)
# The whole screen tested about 190,000 compounds, of which about 1,300 (0.68%) were called active. The list comes from a sample in which actives are over-represented; it also holds similar structures and randomly drawn compounds. Unmarked numbers belong to inactive results. No stated cut-off is given here; in the data, active means inhibition above about 50%; inactive means the rest.
# Molecular target: Mannose-6-phosphate isomerase (Homo sapiens) (UniProt P34949)
# Test: MPI inhibition at elevated mannose 6-phosphate – biochemical, fluorescence intensity, high mannose 6-phosphate, primary screen (AID 1220)
# Conditions: recombinant PMI enzyme, coupled fluorescence intensity; at 20 µM; active compounds read high
# Mannose-6-phosphate isomerase (Homo sapiens), sequence (P34949 whole entry, looked up): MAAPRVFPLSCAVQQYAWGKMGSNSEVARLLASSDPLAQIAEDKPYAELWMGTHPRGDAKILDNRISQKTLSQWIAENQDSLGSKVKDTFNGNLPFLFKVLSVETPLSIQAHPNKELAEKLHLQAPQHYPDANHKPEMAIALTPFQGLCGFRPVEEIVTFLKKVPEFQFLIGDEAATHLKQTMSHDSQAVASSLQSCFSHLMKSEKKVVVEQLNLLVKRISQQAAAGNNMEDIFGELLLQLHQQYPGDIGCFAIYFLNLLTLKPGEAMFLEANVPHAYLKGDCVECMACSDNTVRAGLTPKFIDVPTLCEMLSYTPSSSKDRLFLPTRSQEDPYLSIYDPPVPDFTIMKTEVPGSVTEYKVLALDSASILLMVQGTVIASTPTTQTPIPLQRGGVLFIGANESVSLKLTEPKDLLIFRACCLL
row,SMILES,inhibition
1,Cn1c(C(=O)O)cnc1Sc1ncc(C(F)(F)F)cc1Cl,-17.5%
2,Cc1ccc2cccc(O)c2[n+]1[O-],53.5% (active)
3,Nc1c(O)ccc2c1C(=O)c1ccccc1C2=O,5.1%
4,COC(=O)CCCCC1SCC2NC(=O)NC21 (centres undefined),-4.5%
5,COc1ccc(/C=N/NC(=O)c2nn(-c3ccc(Cl)cc3)c(=O)c3c(N)scc23)cc1,41.9%
6,CCOC(=O)/C(C#N)=C1/SC(CC)C(=O)N1c1ccc(C)cc1 (centres undefined),-25%
7,CCCC(=O)NC1=C(C#N)C2(CCCCC2)Cc2ccccc21,-7.8%
8,COc1ccc(CN=CC2=C(O)CNC2=O)cc1OC,-8.2%
9,Cc1ccc(OCCC(=O)Nc2ccc(C)c(F)c2)cc1,16.2%
10,COc1ccc(S(=O)(=O)N2CCSC2c2ccc(OC)c(OC)c2)cc1 (centres undefined),-17.1%
11,O=[N+]([O-])c1ccc(O)c(C=Nc2ccc3c(c2)OCCO3)c1,52.8% (active)
12,CCC(C)(C)NC(=O)c1cc(C(=O)OC)cc([N+](=O)[O-])c1,-6.6%
13,Cc1cc(=O)oc(C)c1C(=O)OCC(=O)c1ccc(Cl)c(Cl)c1,3.4%
14,CCOC(=O)C(C#N)C(Cc1ccccc1)c1ccco1 (centres undefined),5.7%
15,COc1ccc2c(c1)C(=O)/C(=C/C=C/c1ccccc1)CC2,33.4%
16,O=C(Nc1ccc(S(=O)(=O)Nc2ncccn2)cc1)C1COc2ccccc2O1 (centres undefined),8.2%
17,CN(C)N1C(N)=C(C#N)C(c2ccsc2)C2=C1CC(C)(C)CC2=O (centres undefined),18.1%
18,O=[N+]([O-])c1ccc(O)c(/C=N/Nc2ccccn2)c1,-20.1%
19,CC(C)C(OC(=O)c1cccs1)C(=O)NCc1ccco1 (centres undefined),1.8%
20,CCC(CC)c1nnc(NC(=O)c2c(C)nn(Cc3ccccc3Cl)c2C)s1,3%
21,COc1cc(CNCC2CCCO2)ccc1OCC(N)=O (centres undefined),-5.5%
22,CCOC(=O)c1ccc(NC(=O)Nc2ccc3c4c(cccc24)C(=O)N3CC)cc1,53.1% (active)

row,SMILES,inhibition
1,Cc1ccc(-n2nc(C(=O)O)c3ccccc3c2=O)cc1C,-1.7%
2,Fc1ccccc1COc1ccc2ccccc2c1CNc1nn[nH]n1,-1.6%
3,CCN(CC(=O)NC1CCS(=O)(=O)C1)C(=O)/C=C/c1cccs1 (centres undefined),-0.6%
4,Cc1ccc(/C=C/C(=O)Nc2ccc(N(C)C)cc2)o1,27.9%
5,O=C(CN1CCN(c2ccccc2O)CC1)NC(c1ccccc1)c1ccccc1,15.4%
6,CSc1ccc(C2C(C#N)=C(N)N(c3ccccc3)C3=C2C(=O)CCC3)cc1 (centres undefined),29.9%
7,Cc1cccc[n+]1C1C(c2ccccc2)C(C#N)=C(C(=C=[N-])C#N)NC1(O)C1CC1 (centres undefined),50.8% (active)
8,Cc1ccc(O)c(-c2cc(C(F)(F)F)[nH]n2)c1,3.7%
9,COC(=O)COc1ccc(S(=O)(=O)N2CCN(c3ccccc3)CC2)cc1,-8.3%
10,CCn1c2ccccc2c2cc(NC(=O)CCCN3C(=O)CCC3=O)ccc21,-9.6%
11,O=C(CN1C(=O)C2C3C=CC(C3)C2C1=O)NCc1ccco1 (centres undefined),57% (active)
12,O=C(NCCCCCCNC(=O)C1CCCC1)C1CCCC1,-0.9%
13,Cc1nc2ccc(NC(=S)NC3CC3)cc2nc1C,46.4%
14,COc1cc(CC(C#N)(CO)c2nc3ccccc3[nH]2)ccc1OC(F)F (centres undefined),16.3%
15,COC(=O)c1ccccc1NC(=O)COc1ccccc1[N+](=O)[O-],-1.9%
16,CC1(C)CC2CC(C)(CN2C(=O)C23CCC(C)(C(=O)O2)C3(C)C)C1 (centres undefined),9.1%
17,COc1ccc2nc(C(C)O)[nH]c2c1 (centres undefined),13.3%
18,CCc1ccc(C(=O)NN(C(=O)c2ccc(CC)cc2)C(C)(C)C)cc1,14.2%
19,O=C(CN(C(=O)CNC(=O)c1cccs1)c1ccc2c(c1)OCCO2)NC1CCCC1,4.5%
20,Cn1c(/N=C/c2cc(Cl)ccc2O)nc2ccccc21,49.3%
21,O=C(CNCc1ccncc1)Nc1cc(S(=O)(=O)N2CCCCC2)ccc1Cl,-89%
22,NC(=O)Nn1c(CCC(=O)O)ccc1-c1ccc(Br)cc1,-6.3%

row,SMILES,inhibition
1,Cc1ccc(OCc2n[nH]c(=S)n2N)cc1C,9.3%
2,CC(C)CN1C(=O)/C(=C(/C#N)C(=O)NC2CCCCC2)c2ccccc21,20%
3,CC1=NN(c2nc(-c3ccc(C)cc3)cs2)C(=O)C1N=Nc1ccc2ccccc2c1 (centres undefined),10.1%
4,NC(=S)N/N=C\c1c2ccccc2cc2ccccc12,-132%
5,COc1cccc(CN2CCN(Cc3cc(OC)c(OC)cc3[N+](=O)[O-])CC2)c1,53.2% (active)
6,CCc1ccc(C=NC23CN4CN(CN(C4)C2)C3)s1,2%
7,Cc1ccc(Oc2c(F)c(F)nc(N3CCCC3)c2F)cc1,32.2%
8,Cn1c2ccccc2c(=O)n2c(=O)c3ccccc3cc12,54.4% (active)
9,Fc1ccccc1NC(=S)Nc1cccc2cnccc12,9.4%
10,CN(CC#CC1(O)c2ccccc2-c2ccccc21)Cc1ccccc1,0.8%
11,Cc1c(C(=O)Oc2cccc3cccnc23)oc2ccccc12,50% (active)
12,COc1cc(C(=O)NCC(C)C)cc(OC)c1OC,-10.5%
13,COc1ccc(N2CC(NC(=O)NCC(C)C)CC2=O)cc1 (centres undefined),7.2%
14,CCS(=O)(=O)c1ccc2oc(=O)c(/C=C(\O)c3ccc(Cl)cc3)nc2c1,17.4%
15,CN(/N=C/c1ccc([N+](=O)[O-])o1)c1ccccc1,-3.1%
16,CO/N=C/CC(=O)c1cnc(-c2ccc(Cl)cc2)s1,53.8% (active)
17,CCOc1cc(NC(=O)c2cccs2)c(OCC)cc1NC(=O)CCC(=O)NCCN1CCOCC1,10.6%
18,COc1ccc2nc(N=Nc3c(O)ccc4ccccc34)sc2c1,24.5%
19,COc1ccc2c(c1)CC/C(=C\C=C\c1ccccc1OC)C2=O,53.3% (active)
20,N#CC1=C2SCN(Cc3ccco3)CN2C(=O)CC1c1ccc(Cl)cc1 (centres undefined),53.5% (active)
